From PubChem BioAssay (NCI)
About 83,000 compounds went through this panel and 20% of them were active in at least one assay; those are over-represented in the sample as a whole.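 For each line, cells grew in 96-well plates with the test compound present at a single concentration for 48 hours.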 Calls of active or inactive are those of the source. Rule for the calls: active = growth percent below 10; inactive = the rest.

Experiments:
Test in all cases: NCI-60 one-dose screen, 48 h (100 = growth as untreated, 0 = no growth, -100 = all killed)
HT29 colon = conditions: 10 µM unless noted
SNB-75 CNS = conditions: 10 µM unless noted
SNB-19 CNS = conditions: 10 µM unless noted
U251 CNS = conditions: 10 µM unless noted
PC-3 prostate = conditions: 10 µM unless noted
UACC-62 melanoma = conditions: 10 µM unless noted
LOX IMVI melanoma = conditions: 10 µM unless noted
SK-MEL-28 melanoma = conditions: 10 µM
SK-MEL-2 melanoma = conditions: 10 µM unless noted
SK-MEL-5 melanoma = conditions: 10 µM unless noted

Measured: growth

O=C(N/N=C/c1ccccc1Cl)C(=O)Nc1cccc(C(F)(F)F)c1
inactive: HT29 colon 97.4% | SNB-75 CNS 116% | SNB-19 CNS 94.1% | U251 CNS 96.9% | PC-3 prostate 106% | UACC-62 melanoma 91.2% | LOX IMVI melanoma 94.9% | SK-MEL-28 melanoma 113% | SK-MEL-2 melanoma 113%

COc1cccc(-c2nn(C)c3sc(C(=O)NCCN4CCN(c5ccccc5F)CC4)cc23)c1
inactive: HT29 colon 17% | SNB-75 CNS 64.8% | SNB-19 CNS 92.4% | U251 CNS 59% | PC-3 prostate 38.3% | SK-MEL-2 melanoma 99.4%
active: SK-MEL-5 melanoma -79.6% | UACC-62 melanoma -72.1% | SK-MEL-28 melanoma -75.2%

O=S1(=O)N(Cc2ccccc2)[C@@H](Cc2ccccc2)C2O[C@H]2[C@H](Cc2ccccc2)N1Cc1ccccc1 (some centres undefined)
inactive: HT29 colon 46.7% | SNB-75 CNS 46.3% | SNB-19 CNS 44.9% | U251 CNS 41.5% | PC-3 prostate 42% | SK-MEL-5 melanoma 28.3% | UACC-62 melanoma 40.8% | LOX IMVI melanoma 19.6% | SK-MEL-2 melanoma 84.1%

CC[C@]1(O)C[C@@H]2CN(CCc3c([nH]c4ccccc34)[C@@](C(=O)OC)(c3cc4c(cc3OC)N(C)[C@H]3[C@@](O)(C(=O)OC)[C@H](OC(=O)CCCBr)[C@]5(CC)C=CCN6CC[C@]43[C@@H]65)C2)C1
inactive: SNB-75 CNS 13.2% | SNB-19 CNS 28.8% | U251 CNS 13.5% | PC-3 prostate 20.1% | UACC-62 melanoma 34.8% | SK-MEL-28 melanoma 67.3% | SK-MEL-2 melanoma 13.6%
active: HT29 colon 4.86% | LOX IMVI melanoma 8.02%

COCCN(C(=O)Cc1cccs1)C(C(=O)NCc1ccc(OC)cc1)c1ccc(C(C)C)cc1 (centres undefined)
inactive: HT29 colon 97.2% | SNB-75 CNS 79.7% | SNB-19 CNS 106% | U251 CNS 97.1% | PC-3 prostate 47.5% | SK-MEL-5 melanoma 98.2% | UACC-62 melanoma 84.8% | SK-MEL-28 melanoma 113% | SK-MEL-2 melanoma 102%

O=C(Nc1ccc(F)c(Cl)c1)Nc1ccc(Cl)c(Cl)c1
inactive: HT29 colon 51.8% | SNB-75 CNS 79.7% | SNB-19 CNS 92.8% | U251 CNS 63.4% | PC-3 prostate 77% | SK-MEL-5 melanoma 59.6% | UACC-62 melanoma 58.9% | SK-MEL-28 melanoma 70.1% | SK-MEL-2 melanoma 79.7%

O=C(CCc1nnc2sc(Cc3ccccc3Cl)nn12)c1nc2ncccc2[nH]1
inactive: HT29 colon 104% | SNB-75 CNS 67.7% | SNB-19 CNS 93.3% | U251 CNS 104% | PC-3 prostate 85.6% | UACC-62 melanoma 83.2% | LOX IMVI melanoma 88% | SK-MEL-28 melanoma 96.2% | SK-MEL-2 melanoma 97.9%

Oc1[nH]c2ccccc2c1N=Nc1nnc2n1N=C(c1ccccc1)CS2
inactive: HT29 colon 72.5% | SNB-75 CNS 65.1% | SNB-19 CNS 83.6% | U251 CNS 50.4% | PC-3 prostate 81% | UACC-62 melanoma 99.8% | LOX IMVI melanoma 93.4% | SK-MEL-28 melanoma 97% | SK-MEL-2 melanoma 87.6%

O=C(Nc1ccccc1O)c1ccc(-c2ccc(Cl)cc2Cl)o1
inactive: HT29 colon 53.9% | SNB-75 CNS 78.1% | SNB-19 CNS 89.2% | U251 CNS 81.1% | PC-3 prostate 71.7% | SK-MEL-5 melanoma 85.9% | UACC-62 melanoma 105% | SK-MEL-28 melanoma 98.6% | SK-MEL-2 melanoma 96.3%

COc1ccccc1C(=O)/C=C/c1ccccc1
inactive: HT29 colon 56.6% | SNB-75 CNS 88.5% | SNB-19 CNS 82.8% | U251 CNS 43.8% | PC-3 prostate 75.3% | UACC-62 melanoma 85.2% | LOX IMVI melanoma 76.2% | SK-MEL-28 melanoma 105% | SK-MEL-2 melanoma 104%

O=c1c2cc(F)ccc2sc2c(NCCCNCCO)nc3ccc(Cl)cc3c12
active: HT29 colon -48.6%
inactive: SNB-75 CNS 46.1% | SNB-19 CNS 76.5% | U251 CNS 33% | PC-3 prostate 50.7% | UACC-62 melanoma 91.6% | LOX IMVI melanoma 14.6% | SK-MEL-28 melanoma 99.9% | SK-MEL-2 melanoma 105%

CCOc1ccc(-c2nonc2NC(=O)c2cccc(C)c2)cc1OCC
inactive: HT29 colon 28.3% | SNB-75 CNS 89.2% | SNB-19 CNS 90.7% | U251 CNS 75% | PC-3 prostate 27.4% | SK-MEL-5 melanoma 35.2% | UACC-62 melanoma 78.4% | SK-MEL-28 melanoma 89.5% | SK-MEL-2 melanoma 88.6%

O=C1c2ccccc2C(=O)c2c1ccc1[nH]c(CCl)nc21
active: HT29 colon 5.78% | U251 CNS 9.78% | LOX IMVI melanoma -36.9%
inactive: SNB-75 CNS 33.4% | SNB-19 CNS 47.8% | PC-3 prostate 39.3% | UACC-62 melanoma 39.5% | SK-MEL-28 melanoma 57.6% | SK-MEL-2 melanoma 27.4%

CC(C)C[C@H](C(=O)N[C@H](C(N)=O)C(C)C)N1CC=CCN(OCc2ccccc2)S1(=O)=O
inactive: HT29 colon 102% [2.5 µM] | SNB-75 CNS 69.7% [2.5 µM] | SNB-19 CNS 94.7% [2.5 µM] | U251 CNS 97.1% [2.5 µM] | PC-3 prostate 98.5% [2.5 µM] | SK-MEL-5 melanoma 106% [2.5 µM] | UACC-62 melanoma 98.8% [2.5 µM] | LOX IMVI melanoma 95.7% [2.5 µM] | SK-MEL-2 melanoma 98.9% [2.5 µM]

COc1ccccc1N1CCN(C(CNS(=O)(=O)c2ccc(Cl)cc2)c2cccnc2)CC1 (centres undefined)
inactive: HT29 colon 45.3% | SNB-75 CNS 91.4% | SNB-19 CNS 107% | U251 CNS 61.7% | PC-3 prostate 48.9% | SK-MEL-5 melanoma 90.2% | UACC-62 melanoma 100% | SK-MEL-28 melanoma 85.2% | SK-MEL-2 melanoma 120%

c1ccc(-c2ccc(-c3nc4ccccc4[nH]3)cc2)cc1
inactive: HT29 colon 52.9% | SNB-75 CNS 55.4% | SNB-19 CNS 106% | U251 CNS 90.6% | PC-3 prostate 76.8% | UACC-62 melanoma 103% | LOX IMVI melanoma 84.1% | SK-MEL-28 melanoma 93.2% | SK-MEL-2 melanoma 101%

COc1ccc(-c2cn[nH]c2-c2ccc(OC)c(O)c2)cc1
inactive: HT29 colon 94.3% | SNB-75 CNS 87.6% | SNB-19 CNS 76.5% | U251 CNS 63.1% | PC-3 prostate 84% | UACC-62 melanoma 66% | LOX IMVI melanoma 59.5% | SK-MEL-28 melanoma 89.1% | SK-MEL-2 melanoma 42%

COc1ccc(-c2nocc2-c2cccs2)cc1
inactive: HT29 colon 114% | SNB-75 CNS 89.4% | SNB-19 CNS 102% | U251 CNS 110% | PC-3 prostate 101% | UACC-62 melanoma 93.3% | LOX IMVI melanoma 108% | SK-MEL-28 melanoma 103% | SK-MEL-2 melanoma 103%

O=C(Nc1ccc(F)cc1F)c1cc(I)ccc1O
active: SNB-75 CNS -2.44% | U251 CNS 4.06% | PC-3 prostate 5.01% | UACC-62 melanoma 9.89% | SK-MEL-2 melanoma -15.8%
inactive: HT29 colon 76.6% | SNB-19 CNS 16.8% | LOX IMVI melanoma 13.4% | SK-MEL-28 melanoma 23.8%

COc1ccc(-c2cc(=O)c3c(OC)c4ccoc4c(/C=C/C=O)c3o2)cc1
active: SNB-75 CNS -1.37% | LOX IMVI melanoma -11.8%
inactive: HT29 colon 79.1% | SNB-19 CNS 49% | U251 CNS 16.4% | PC-3 prostate 21.3% | UACC-62 melanoma 67.1% | SK-MEL-28 melanoma 89.1% | SK-MEL-2 melanoma 75.4%

Cc1ccc(NCCNCC(O)CO)c2c(=O)c3ccccc3sc12 (centres undefined)
inactive: SNB-75 CNS 44.6% | SNB-19 CNS 26.3% | PC-3 prostate 13.6% | SK-MEL-2 melanoma 75.8%
active: HT29 colon -61.1% | U251 CNS 9.2% | UACC-62 melanoma -49.9% | LOX IMVI melanoma -95.2% | SK-MEL-28 melanoma 1.81%

O=C(NC1CCN(Cc2ccccc2)CC1)c1cc(C(=O)NC2CCN(Cc3ccccc3)CC2)cc(C(=O)NC2CCN(Cc3ccccc3)CC2)c1
inactive: HT29 colon 75% | SNB-75 CNS 68% | SNB-19 CNS 85.7% | U251 CNS 72.4% | PC-3 prostate 74.4% | UACC-62 melanoma 84.9% | SK-MEL-28 melanoma 95.6% | SK-MEL-2 melanoma 73.6%
active: LOX IMVI melanoma -69.6%

O=C1C(=O)c2c(ccc3ccccc23)-c2ccccc21
active: U251 CNS 1.64% | PC-3 prostate 5.79% | UACC-62 melanoma -25.2% | LOX IMVI melanoma -33.2% | SK-MEL-28 melanoma 3.64% | SK-MEL-2 melanoma -68.8%
inactive: HT29 colon 61.5% | SNB-75 CNS 26.2% | SNB-19 CNS 18.9%

O=c1oc2ccc(F)cc2c(=O)n1-c1ccc(Br)cc1F
inactive: HT29 colon 32.6% | SNB-19 CNS 17.1% | LOX IMVI melanoma 13.5% | SK-MEL-28 melanoma 11.1%
active: SNB-75 CNS -15.7% | U251 CNS 2.06% | PC-3 prostate -2.97% | UACC-62 melanoma -6.65% | SK-MEL-2 melanoma -30.2%

COc1ccc(N2C(=O)CC(c3cc(OC)c(OC)c(OC)c3)C3C2=NC(=O)N3C)cc1 (centres undefined)
inactive: HT29 colon 104% | SNB-75 CNS 99.5% | SNB-19 CNS 102% | U251 CNS 110% | PC-3 prostate 100% | UACC-62 melanoma 104% | LOX IMVI melanoma 103% | SK-MEL-28 melanoma 108% | SK-MEL-2 melanoma 116%

O=c1oc2ccc(I)cc2c(=O)n1-c1ccc(F)cc1F
inactive: HT29 colon 107% | SNB-19 CNS 14.7% | LOX IMVI melanoma 11.4% | SK-MEL-28 melanoma 18.9%
active: SNB-75 CNS -13.4% | U251 CNS 8.66% | PC-3 prostate 3.58% | UACC-62 melanoma 0.781% | SK-MEL-2 melanoma -17.3%
